# Measured values published in PubChem BioAssay (NCI).
# This is part of a sample that, as a whole, favours compounds with a hit. Of some 83,000 tested, about 20% had one in any assay.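 Cells were grown in 96-well plates and exposed to the test compound at a single concentration for 48 hours; results are reported as percent growth, with values below 10 considered active.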 A number with no mark means an inactive call. The source made the active and inactive calls.
# Test system: A498 renal
# Assay: NCI-60 one-dose screen, 48 h (100 = growth as untreated, 0 = no growth, -100 = all killed)
# Conditions: 10 µM unless noted
row,Compound,growth
1,Clc1ccc2c(NCCCNC3CCCCC3)ccnc2c1,98.9%
2,CCSc1nc(Cl)c(C#N)c(-c2ccc(F)cc2)n1,92.3%
3,COc1cc2c(cc1OCCCOc1cc3c(cc1OC)C(=O)N1CC(F)(F)C[C@H]1C=N3)N=C[C@@H]1CC(F)(F)CN1C2=O,-66.6% (active)
4,CN1CCN(CC#CCOC(=O)CNC(=O)[C@]23CCC(C)(C)C[C@H]2C2=CC[C@@H]4[C@@]5(C)CC[C@H](O)C(C)(C)[C@@H]5CC[C@@]4(C)[C@]2(C)CC3)CC1,69.4%
5,COc1cc(C(=O)N2CCN(c3ccccc3OC)CC2)c(NC(=O)c2cnccn2)cc1OCc1ccccc1,84.9%
6,C(=C\c1cn(-c2ccccc2)nc1-c1ccccc1)/c1nnc(-c2c[nH]c3ccccc23)o1,109%
7,Nc1c(C(=O)Nc2ccccn2)sc2nc3c(cc12)C(=O)CCC3,2.05% (active)
8,C=C1C(=O)O[C@H]2[C@H]1CC/C(COC(=O)CCCCCCC(=O)OC/C1=C/CC[C@@]3(C)O[C@H]3[C@H]3OC(=O)C(=C)[C@@H]3CC1)=C\CC[C@@]1(C)O[C@@H]21,96.3%
9,O=C(Nc1ccc2ncnc(Nc3ccc(F)c(Cl)c3)c2c1)c1ccccc1,67.6%
10,O=C(NC[C@H](O)CN1CCc2ccccc2C1)c1cc(NC2COC2)ncn1,116%

# Test system: CCRF-CEM leukemia
# Assay: as above
# Conditions: 10 µM unless noted
row,Compound,growth
1,COC(=O)c1nc(-c2ccccc2)oc1S(=O)(=O)n1nc(-c2ccccc2)cc1N,27.2%
2,COc1ccc(C(=O)c2cc(OC)c(C)c(OC)c2)cc1OC(=O)CCl,11.9%
3,CC(=O)c1cnc(-c2ccccc2)nc1CBr,35.8%
4,O=C1CC23OC4ON=C(Br)C4C2C(O)c2ccccc2N13 (stereo not drawn),111%
5,COc1ccc(C(=S)c2cc(OC)c(OC)c(OC)c2)cc1OC(=O)CCl,14.3%
6,COc1ccc2oc(=O)cc(-c3c(C#N)c(N)n4nc(N)c(C#N)c4c3C#N)c2c1,106%
7,O=C(Nc1cc(Br)ccn1)c1cc2cc(Nc3nc(-c4ccccc4)nc4ccccc34)ccc2oc1=O,107%
8,CC1CCCN(CCCCCOc2ccc3oc4ccc(Cl)cc4c(=O)c3c2)C1 (stereo not drawn),72.8%
9,COc1cc(C2=NNC(c3ccc(N(C)C)cc3)C2)cc(OC)c1OC (stereo not drawn),17%
10,Cn1c2ccccc2c2c(OC(=O)c3ccccc3)c3c(nc21)-c1ccccc1C3,98.8%
11,COc1cc(C(C)c2ccc3c(ccn3C)c2)cc(OC)c1OC (stereo not drawn),16.3%
12,CC(=O)OCC1SC(OC(C)=O)C(NC(=O)/C=C/CCl)C(OC(C)=O)C1OC(C)=O (stereo not drawn),83.7%
13,C[C@H]1[C@H](C)CC[C@]2(C(=O)OCCCC[P+](c3ccccc3)(c3ccccc3)c3ccccc3)CC[C@]3(C)C(=CC[C@@H]4[C@@]5(C)CC[C@H](OC(=O)C(Cl)Cl)C(C)(C)[C@@H]5CC[C@]43C)[C@H]12,-16.6% (active)
14,O=C1C(=O)c2c(nc3ccc(C(F)(F)F)cn23)-c2ccccc21,0.668% (active)
15,COc1ccc2[nH]c(-c3ccccc3)c(C=C(C#N)C#N)c2c1,2.26% (active)
16,NC(=N\N=C\c1ccccc1O)/C(N)=N/N=C/c1ccccc1O,80.1%
17,Cc1ccc(-c2nc(C#N)c(S(=O)(=O)N(C)CCO)o2)cc1,2.67% (active)
18,CC[C@H](Nc1ncnc2nc[nH]c12)c1nc2cccc(CC(=O)c3ccc(C(=O)NO)cc3)c2c(=O)n1-c1ccccc1,90.1%
19,NC(=O)c1ccc2nc3c(n2c1)C(=O)C(=O)c1ccccc1-3,-1.51% (active)

row,Compound,growth
1,COc1cccc(C(=O)OCCn2nc3c4c(cccc42)C(=O)c2ccccc2-3)c1O,18.3%
2,COc1ccc(C(C)c2cc(OC)c(OC)c(OC)c2)cc1 (stereo not drawn),18.5%
3,C#C[C@@]1(O)[C@@H](CO)O[C@@H](n2ccc3c(N)ncnc32)[C@@H]1O,13.3%
4,COc1cc(NC(=O)COc2cc(C)nc3ccc(OC)cc23)cc(OC)c1,82%
5,CN1CCN(C(=O)[C@@]2(C)CC[C@]3(C)CC[C@]4(C)C(=CC[C@@H]5[C@@]6(C)CC[C@H](OC(=O)c7cccnc7)C(C)(C)[C@@H]6CC[C@]54C)[C@@H]3C2)CC1,1.45% (active)
6,NS(=O)(=O)c1ccc(N2Cc3cc(Cl)ccc3OC3=C2C(=O)N(CC2CCCCC2)C3=O)cc1,-38.8% (active)
7,CCCCc1nc(Cl)c(C2CC(c3ccc(Cl)cc3)=NN2c2cc(Cl)cc(Cl)c2)[nH]1 (stereo not drawn),51.6%
8,C[C@H]1[C@H](C)CC[C@]2(C(=O)OCCOCCOCC[P+](c3ccccc3)(c3ccccc3)c3ccccc3)CC[C@]3(C)C(=CC[C@@H]4[C@@]5(C)CC[C@H](OC(=O)C(Cl)Cl)C(C)(C)[C@@H]5CC[C@]43C)[C@H]12,7.44% (active)
9,C=C(C)[C@@H]1CC[C@]2(C(=O)N3CCN(C)CC3)CC[C@]3(C)[C@H](CC[C@@H]4[C@@]5(C)C/C(=C/c6ccco6)C(=O)C(C)(C)[C@@H]5CC[C@]43C)[C@@H]12,50.1%
10,Clc1ccc2c(NCCCNC3CCCCC3)ccnc2c1,67.7%
11,CCSc1nc(Cl)c(C#N)c(-c2ccc(F)cc2)n1,50.4%
12,COc1cc2c(cc1OCCCOc1cc3c(cc1OC)C(=O)N1CC(F)(F)C[C@H]1C=N3)N=C[C@@H]1CC(F)(F)CN1C2=O,-33.1% (active)
13,CN1CCN(CC#CCOC(=O)CNC(=O)[C@]23CCC(C)(C)C[C@H]2C2=CC[C@@H]4[C@@]5(C)CC[C@H](O)C(C)(C)[C@@H]5CC[C@@]4(C)[C@]2(C)CC3)CC1,85.6%
14,COc1cc(C(=O)N2CCN(c3ccccc3OC)CC2)c(NC(=O)c2cnccn2)cc1OCc1ccccc1,-44% (active)
15,C(=C\c1cn(-c2ccccc2)nc1-c1ccccc1)/c1nnc(-c2c[nH]c3ccccc23)o1,78.8%
16,Nc1c(C(=O)Nc2ccccn2)sc2nc3c(cc12)C(=O)CCC3,47.9%
17,C=C1C(=O)O[C@H]2[C@H]1CC/C(COC(=O)CCCCCCC(=O)OC/C1=C/CC[C@@]3(C)O[C@H]3[C@H]3OC(=O)C(=C)[C@@H]3CC1)=C\CC[C@@]1(C)O[C@@H]21,4.54% (active)
18,O=C(Nc1ccc2ncnc(Nc3ccc(F)c(Cl)c3)c2c1)c1ccccc1,98.6%
19,O=C(NC[C@H](O)CN1CCc2ccccc2C1)c1cc(NC2COC2)ncn1,98.3%
